Measurements published in PubChem BioAssay (EPA / NIEHS).
Values joined by “and” are separate entries in the source; they are usually repeats but may differ in a detail not shown here. Equal values may be shown once. Records with an inconclusive call do not appear. Active and inactive are the calls of the source. The calls were made as follows, unless noted: active = hit-call score of the fitted dose curve at least 0.9, where 1 is the maximum; inactive = score below 0.9.

Experiments:
CD69, CD69 (gene 969) = assay: BSK_SAg_CD69: BioMAP Diversity Plus: SAg Assay for CD69 Biomarker Activity (AID 2283089); settings: primary human HUVEC with PBMC; actives raise or lower the signal;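 as to AC50: cell surface CD69 protein quantified by ELISA with fluorescence detection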
Summary of the method: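 Primary human vascular co-culture (umbilical vein endothelium with peripheral blood mononuclear cells) exposed to test chemical for 24 h. CD69 levels quantified by fluorescence ELISA; DMSO served as negative control for bidirectional fitting.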

[1] = read-out: Monocyte Chemoattractant Protein-1 (MCP1), CCL2 (gene 6347); assay: BSK_SAg_MCP1: BioMAP Diversity Plus: SAg Assay for Monocyte Chemoattractant Protein-1 (MCP1) Biomarker Activity (AID 2283090); settings: primary human HUVEC with PBMC; actives raise or lower the signal
Summary of the method: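 Values derive from bidirectional fitting of ELISA-measured MCP1 against DMSO controls. Readings were taken 24 h after dosing human vascular endothelial cells co-cultured with peripheral blood mononuclear cells under superantigen stimulation.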

[2] = read-out: Monokine induced gamma interferon (MIG), CXCL9 (gene 4283); assay: BSK_SAg_MIG: BioMAP Diversity Plus: SAg Assay for Monokine induced gamma interferon (MIG) Biomarker Activity (AID 2283092); settings: primary human HUVEC with PBMC; actives raise or lower the signal
Summary of the method: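 Endothelial cells and PBMC were co-cultured, exposed to test chemicals, and sampled 24 h later. MIG was measured by ELISA, and responses were fitted in both directions relative to DMSO.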

[3] = BSK_SAg_PBMCCytotoxicity: PBMC Cytotoxicity Assessment in the BioMAP Diversity Plus: SAg Assay (AID 2283093); settings: primary human HUVEC with PBMC;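 also: PBMC viability measured as Alamar Blue reduction fluorescence at 546/580 nm; fitted both ways against DMSO so a hit may be loss or gain of signal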;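 as to AC50: PBMC superantigen activated with SEB plus TSST-1 one hour after compound addition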
Summary of the method: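 Alamar Blue reduction (6 h, 546/580 nm) reports PBMC cytotoxicity after 90 h superantigen activation (SEB, TSST-1; 20 ng/mL final each) with 1 h compound pre-treatment. Gain or loss of signal fitted versus DMSO.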

[4] = read-out: Interleukin-8 (IL8), CXCL8 (gene 3576); assay: BSK_SAg_IL8: BioMAP Diversity Plus: SAg Assay for Interleukin-8 (IL8) Biomarker Activity (AID 2283094); settings: primary human HUVEC with PBMC; actives raise or lower the signal
Summary of the method: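 HUVEC/PBMC co-culture, 24 h post-dose; IL-8 by ELISA. Gain or loss of signal fitted bidirectionally vs DMSO baseline.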

[5] = BSK_SAg_Proliferation: Cell Proliferation Assessment in the BioMAP Diversity Plus: SAg Assay (AID 2283095); settings: primary human HUVEC with PBMC;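 also: relative cell number as total protein by SRB absorbance in sub-confluent culture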
Summary of the method: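 HUVEC/PBMC co-culture, 96-well. TCA-fixed (10%), 0.1% SRB stain, A560 at 96 h. Protein content used as viability readout; bidirectional fitting vs DMSO control.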

[6] = BSK_SAg_SRB: Viability Assessment in the BioMAP Diversity Plus: SAg Assay (AID 2283096); settings: primary human HUVEC with PBMC;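 also: cells read one day after compound addition; hits may be either gain or loss of signal compared with DMSO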
Summary of the method: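 This overt-cytotoxicity endpoint quantifies protein in human endothelial/PBMC co-cultures at 24 h using SRB absorbance (560 nm) after trichloroacetic acid fixation. Values reflect signal change from the DMSO negative control, fitted bidirectionally.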

[7] = biological target: human CYP2D6, CYP2D6 (gene 1565) (UniProt P10635); assay: NVS_ADME_hCYP2D6: NovaScreen (NVS) CYP450-related Enzyme Activity (ADME) Assay for human CYP2D6 (AID 2283107; active = hit-call score of the fitted dose curve at least 0.9, where 1 is the maximum)
Chain of human CYP2D6, CYP2D6 (gene 1565) (P10635 whole entry, looked up): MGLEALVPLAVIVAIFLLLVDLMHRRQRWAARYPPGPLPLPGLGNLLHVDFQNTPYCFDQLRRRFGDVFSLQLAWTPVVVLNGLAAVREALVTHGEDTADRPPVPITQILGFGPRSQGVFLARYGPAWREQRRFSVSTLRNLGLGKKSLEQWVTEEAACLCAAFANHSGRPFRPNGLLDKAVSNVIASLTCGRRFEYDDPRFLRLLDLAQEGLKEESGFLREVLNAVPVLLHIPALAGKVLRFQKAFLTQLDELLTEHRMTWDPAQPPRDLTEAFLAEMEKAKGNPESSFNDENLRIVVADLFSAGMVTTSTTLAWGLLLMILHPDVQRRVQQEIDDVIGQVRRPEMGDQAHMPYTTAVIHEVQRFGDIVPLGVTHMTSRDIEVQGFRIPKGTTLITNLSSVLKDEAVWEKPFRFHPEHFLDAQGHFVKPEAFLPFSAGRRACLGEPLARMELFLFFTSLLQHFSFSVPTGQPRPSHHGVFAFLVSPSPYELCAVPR
Summary of the method: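 Cell-free assay using recombinant human CYP2D6 expressed in insect cells, with a fluorogenic substrate read after 1 h. Primary screen in duplicate at 10 uM; actives followed up in concentration series. Loss of signal fitted relative to acetonitrile.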

[8] = biological target: human CYP2C9, CYP2C9 (gene 1559) (UniProt P11712); assay: NVS_ADME_hCYP2C9: NovaScreen (NVS) CYP450-related Enzyme Activity (ADME) Assay for human CYP2C9 (AID 2283108; active = hit-call score of the fitted dose curve at least 0.9, where 1 is the maximum)
Chain of human CYP2C9, CYP2C9 (gene 1559) (P11712 whole entry, looked up): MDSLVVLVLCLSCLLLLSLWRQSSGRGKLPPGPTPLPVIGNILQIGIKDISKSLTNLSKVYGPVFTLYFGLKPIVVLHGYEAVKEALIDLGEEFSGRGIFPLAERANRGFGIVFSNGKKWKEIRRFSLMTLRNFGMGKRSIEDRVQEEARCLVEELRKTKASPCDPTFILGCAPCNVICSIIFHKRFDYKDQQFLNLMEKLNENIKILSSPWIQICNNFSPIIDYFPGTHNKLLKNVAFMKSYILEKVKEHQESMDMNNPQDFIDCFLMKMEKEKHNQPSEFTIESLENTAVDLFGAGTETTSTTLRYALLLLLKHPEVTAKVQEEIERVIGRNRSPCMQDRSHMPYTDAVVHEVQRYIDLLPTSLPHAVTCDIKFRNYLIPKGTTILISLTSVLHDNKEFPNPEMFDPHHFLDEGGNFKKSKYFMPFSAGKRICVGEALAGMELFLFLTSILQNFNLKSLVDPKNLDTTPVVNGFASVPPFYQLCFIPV
Summary of the method: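 Cell-free assay of recombinant human CYP2C9 produced in Sf9 cells, with enzyme activity read by fluorescence intensity 0.75 h after compound addition. Loss of signal versus an acetonitrile negative control indicates inhibition. Primary screen used 10 uM in duplicate; actives were retested in concentration series.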

[9] = biological target: Cytochrome P450 2C19 (Homo sapiens) (UniProt P33261); assay: NVS_ADME_hCYP2C19: NovaScreen (NVS) CYP450-related Enzyme Activity (ADME) Assay for human CYP2C19 (AID 2283113; active = hit-call score of the fitted dose curve at least 0.9, where 1 is the maximum;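 also: potency for inhibition seen as loss of fluorescent signal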)
Summary of the method: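 Cell-free recombinant human CYP2C19 from insect cells, fluorescent substrate; activity read by fluorescence intensity 1 h after dosing. Primary screen in duplicate at 10 uM; actives retested in concentration series. Signal loss versus acetonitrile negative control.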

[10] = biological target: human CYP19A1, CYP19A1 (gene 1588) (UniProt P11511); assay: NVS_ADME_hCYP19A1: NovaScreen (NVS) CYP450-related Enzyme Activity (ADME) Assay for human CYP19A1 (AID 2283098; active = hit-call score of the fitted dose curve at least 0.9, where 1 is the maximum;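 as to AC50: potency for inhibitors seen as loss of fluorescent enzyme signal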)
Chain of human CYP19A1, CYP19A1 (gene 1588) (P11511 whole entry, looked up): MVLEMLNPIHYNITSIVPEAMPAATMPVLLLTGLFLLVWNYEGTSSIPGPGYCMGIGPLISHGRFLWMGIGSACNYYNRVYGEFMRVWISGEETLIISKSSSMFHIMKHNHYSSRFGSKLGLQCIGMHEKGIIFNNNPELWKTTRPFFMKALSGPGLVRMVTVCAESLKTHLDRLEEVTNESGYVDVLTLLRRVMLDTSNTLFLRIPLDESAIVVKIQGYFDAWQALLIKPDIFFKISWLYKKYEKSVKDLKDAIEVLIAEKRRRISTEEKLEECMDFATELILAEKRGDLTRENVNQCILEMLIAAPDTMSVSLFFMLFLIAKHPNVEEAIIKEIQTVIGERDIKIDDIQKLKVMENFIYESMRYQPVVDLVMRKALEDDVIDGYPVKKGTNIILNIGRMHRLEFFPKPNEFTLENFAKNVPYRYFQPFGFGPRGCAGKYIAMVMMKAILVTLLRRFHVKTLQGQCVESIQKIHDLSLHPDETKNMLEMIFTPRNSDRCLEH
Summary of the method: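 Compounds were first screened at 10 uM in duplicate against purified enzyme, with a fluorogenic substrate and fluorescence intensity detection after 0.5 h. Inhibition appears as reduced signal against acetonitrile control.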

[11] = biological target: human CYP1A1, CYP1A1 (gene 1543) (UniProt P04798); assay: NVS_ADME_hCYP1A1: NovaScreen (NVS) CYP450-related Enzyme Activity (ADME) Assay for human CYP1A1 (AID 2283100; active = hit-call score of the fitted dose curve at least 0.9, where 1 is the maximum)
Chain of human CYP1A1, CYP1A1 (gene 1543) (P04798 whole entry, looked up): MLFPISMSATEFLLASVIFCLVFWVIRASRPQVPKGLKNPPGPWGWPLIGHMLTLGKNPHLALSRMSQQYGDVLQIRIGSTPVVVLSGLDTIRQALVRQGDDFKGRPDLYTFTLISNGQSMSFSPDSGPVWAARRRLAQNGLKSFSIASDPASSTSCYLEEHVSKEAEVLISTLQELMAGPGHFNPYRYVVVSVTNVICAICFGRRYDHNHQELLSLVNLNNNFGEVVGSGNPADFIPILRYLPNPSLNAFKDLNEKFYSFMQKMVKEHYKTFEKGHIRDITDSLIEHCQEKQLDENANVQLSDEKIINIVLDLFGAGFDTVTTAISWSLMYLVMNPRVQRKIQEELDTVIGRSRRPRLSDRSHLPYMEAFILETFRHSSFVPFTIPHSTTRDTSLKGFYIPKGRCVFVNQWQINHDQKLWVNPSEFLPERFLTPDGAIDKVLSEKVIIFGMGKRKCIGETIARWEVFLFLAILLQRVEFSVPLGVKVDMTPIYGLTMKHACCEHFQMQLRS
Summary of the method: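 Recombinant CYP1A1 with a fluorogenic substrate, cell-free, read 1 h after dosing; acetonitrile as negative control. Single-concentration screen at 10 uM in duplicate, then concentration-response up to 20 uM for chemicals meeting ~30% inhibition threshold.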

[12] = biological target: human CYP1A2, CYP1A2 (gene 1544) (UniProt P05177); assay: NVS_ADME_hCYP1A2: NovaScreen (NVS) CYP450-related Enzyme Activity (ADME) Assay for human CYP1A2 (AID 2283102; active = hit-call score of the fitted dose curve at least 0.9, where 1 is the maximum;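 as to AC50: potency for inhibition since loss of fluorescence marks reduced CYP1A2 activity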)
Chain of human CYP1A2, CYP1A2 (gene 1544) (P05177 whole entry, looked up): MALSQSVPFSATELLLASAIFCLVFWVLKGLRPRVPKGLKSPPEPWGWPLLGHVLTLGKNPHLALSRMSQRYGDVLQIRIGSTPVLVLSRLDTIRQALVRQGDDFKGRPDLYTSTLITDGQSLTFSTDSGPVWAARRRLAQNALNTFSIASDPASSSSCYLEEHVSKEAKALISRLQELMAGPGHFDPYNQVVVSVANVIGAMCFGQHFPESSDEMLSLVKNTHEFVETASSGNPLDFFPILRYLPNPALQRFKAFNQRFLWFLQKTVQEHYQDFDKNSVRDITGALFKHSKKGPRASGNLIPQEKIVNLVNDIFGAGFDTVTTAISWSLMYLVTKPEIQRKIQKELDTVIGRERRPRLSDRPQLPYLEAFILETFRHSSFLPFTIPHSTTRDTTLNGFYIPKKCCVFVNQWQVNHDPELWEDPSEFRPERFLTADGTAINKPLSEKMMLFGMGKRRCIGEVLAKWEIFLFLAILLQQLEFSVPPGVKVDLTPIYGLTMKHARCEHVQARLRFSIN
Summary of the method: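 Recombinant human CYP1A2 from insect cells, cell-free, fluorogenic substrate; read 0.5 h after dosing with loss of fluorescence signal indicating inhibition. Primary screen in duplicate at 10 uM, acetonitrile as negative control.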

[13] = biological target: human CYP2B6, CYP2B6 (gene 1555) (UniProt P20813); assay: NVS_ADME_hCYP2B6: NovaScreen (NVS) CYP450-related Enzyme Activity (ADME) Assay for human CYP2B6 (AID 2283101; active = hit-call score of the fitted dose curve at least 0.9, where 1 is the maximum)
Chain of human CYP2B6, CYP2B6 (gene 1555) (P20813 whole entry, looked up): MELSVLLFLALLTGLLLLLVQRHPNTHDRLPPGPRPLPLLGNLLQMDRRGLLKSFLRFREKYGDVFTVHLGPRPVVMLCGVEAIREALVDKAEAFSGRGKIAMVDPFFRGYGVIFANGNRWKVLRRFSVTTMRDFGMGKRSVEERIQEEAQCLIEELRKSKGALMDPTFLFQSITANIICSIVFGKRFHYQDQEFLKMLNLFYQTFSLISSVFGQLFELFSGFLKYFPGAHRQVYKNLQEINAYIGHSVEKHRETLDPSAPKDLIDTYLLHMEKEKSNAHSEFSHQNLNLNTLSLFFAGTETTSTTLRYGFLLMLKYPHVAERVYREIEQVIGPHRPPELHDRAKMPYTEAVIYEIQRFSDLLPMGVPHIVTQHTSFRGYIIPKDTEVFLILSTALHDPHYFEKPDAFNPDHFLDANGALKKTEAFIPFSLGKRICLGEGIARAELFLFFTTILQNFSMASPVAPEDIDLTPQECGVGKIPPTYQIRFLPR
Summary of the method: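 Cell-free recombinant enzyme assay with a fluorogenic substrate; fluorescence intensity read 1 hour after dosing. Loss of signal relative to acetonitrile negative control indicates inhibition. Primary screen run in duplicate at 10 uM, actives then tested in concentration series.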

[14] = biological target: Cytochrome P450 2C18 (Homo sapiens) (UniProt P33260); assay: NVS_ADME_hCYP2C18: NovaScreen (NVS) CYP450-related Enzyme Activity (ADME) Assay for human CYP2C18 (AID 2283103)
Chain of Cytochrome P450 2C18 (Homo sapiens) (P33260 whole entry, looked up): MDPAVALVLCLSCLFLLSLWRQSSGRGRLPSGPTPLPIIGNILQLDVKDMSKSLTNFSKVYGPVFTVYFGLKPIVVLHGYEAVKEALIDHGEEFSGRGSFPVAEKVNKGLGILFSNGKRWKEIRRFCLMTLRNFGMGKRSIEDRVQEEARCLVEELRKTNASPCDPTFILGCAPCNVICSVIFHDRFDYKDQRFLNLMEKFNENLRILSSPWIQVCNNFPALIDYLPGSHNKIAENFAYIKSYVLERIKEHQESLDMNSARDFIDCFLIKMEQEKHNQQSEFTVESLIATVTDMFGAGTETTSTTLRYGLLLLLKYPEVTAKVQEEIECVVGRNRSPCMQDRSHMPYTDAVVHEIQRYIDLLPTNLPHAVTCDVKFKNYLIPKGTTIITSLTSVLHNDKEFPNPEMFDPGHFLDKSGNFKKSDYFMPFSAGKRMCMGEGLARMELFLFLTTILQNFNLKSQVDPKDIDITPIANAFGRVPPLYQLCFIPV
Summary of the method: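 Enzyme activity measured by fluorescence 0.5 h after compound addition, using recombinant CYP2C18 and a specific substrate. Actives from duplicate 10 uM screening were retested in concentration series (top 20 uM); acetonitrile served as negative baseline.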

[15] = biological target: Cytochrome P450 3A4 (Homo sapiens) (UniProt P08684); assay: NVS_ADME_hCYP3A4: NovaScreen (NVS) CYP450-related Enzyme Activity (ADME) Assay for human CYP3A4 (AID 2283110; active = hit-call score of the fitted dose curve at least 0.9, where 1 is the maximum)
Chain of Cytochrome P450 3A4 (Homo sapiens) (P08684 whole entry, looked up): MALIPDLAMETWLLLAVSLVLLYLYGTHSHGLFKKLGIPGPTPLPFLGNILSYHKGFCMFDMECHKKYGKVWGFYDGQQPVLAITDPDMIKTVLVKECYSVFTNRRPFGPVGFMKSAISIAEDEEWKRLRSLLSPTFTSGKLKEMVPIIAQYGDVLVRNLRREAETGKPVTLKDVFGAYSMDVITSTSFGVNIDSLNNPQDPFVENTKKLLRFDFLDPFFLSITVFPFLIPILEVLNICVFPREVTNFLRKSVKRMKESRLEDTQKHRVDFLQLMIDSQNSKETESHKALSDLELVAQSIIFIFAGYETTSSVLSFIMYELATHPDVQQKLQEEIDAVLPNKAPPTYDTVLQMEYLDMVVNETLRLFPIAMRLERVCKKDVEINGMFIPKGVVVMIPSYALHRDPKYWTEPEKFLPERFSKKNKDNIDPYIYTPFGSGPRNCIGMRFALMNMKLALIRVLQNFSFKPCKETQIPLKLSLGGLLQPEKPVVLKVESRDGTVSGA
Summary of the method: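 Activity is derived from decreased fluorescence intensity relative to acetonitrile, measured 0.33 hour after dosing insect-cell-expressed CYP3A4 in a cell-free format. Screening used 10 uM in duplicate before concentration-response follow-up.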

[16] = biological target: human CYP2A6, CYP2A6 (gene 1548) (UniProt P11509); assay: NVS_ADME_hCYP2A6: NovaScreen (NVS) CYP450-related Enzyme Activity (ADME) Assay for human CYP2A6 (AID 2283099; active = hit-call score of the fitted dose curve at least 0.9, where 1 is the maximum)
Chain of human CYP2A6, CYP2A6 (gene 1548) (P11509 whole entry, looked up): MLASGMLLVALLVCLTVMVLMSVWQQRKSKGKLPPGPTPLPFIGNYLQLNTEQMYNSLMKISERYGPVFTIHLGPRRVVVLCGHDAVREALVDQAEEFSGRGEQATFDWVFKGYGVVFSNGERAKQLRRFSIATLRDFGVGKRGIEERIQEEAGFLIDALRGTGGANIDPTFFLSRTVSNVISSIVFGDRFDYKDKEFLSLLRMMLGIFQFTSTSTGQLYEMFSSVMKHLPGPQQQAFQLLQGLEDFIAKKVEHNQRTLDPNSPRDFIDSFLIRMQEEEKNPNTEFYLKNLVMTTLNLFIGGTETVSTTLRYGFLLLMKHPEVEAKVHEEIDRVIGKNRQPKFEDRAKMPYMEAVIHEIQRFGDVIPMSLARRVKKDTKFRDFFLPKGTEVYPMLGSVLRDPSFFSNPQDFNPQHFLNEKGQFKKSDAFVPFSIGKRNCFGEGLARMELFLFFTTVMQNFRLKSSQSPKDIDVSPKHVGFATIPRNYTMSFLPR
Summary of the method: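 Recombinant human CYP2A6 expressed in insect cells, cell-free; fluorogenic substrate turnover read by fluorescence intensity 0.5 h after dosing. Primary screen 10 uM in duplicate, then concentration-response up to 20 uM; acetonitrile as negative control.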

Measured: AC50

CC(=O)C(Cl)C(=O)N(C)C (stereo not drawn)
active: CD69, CD69 (gene 969) 16.7 µM | [1] 20 µM | [3] 7.81 µM | [4] 14.1 µM | [5] 20 µM
inactive: [2] | [6]

CCCCCCCCC(=O)NCc1ccc(O)c(OC)c1
active: [7] 3.45 µM | [8] 3.95 µM | [9] 1.66 µM
inactive: CD69, CD69 (gene 969) | [1] | [2] | [3] | [4] | [5] | [6]

CC(=O)C=C(C)C
inactive: [10]

ClC1=C(Cl)[C@]2(Cl)[C@H]3[C@H]([C@H]4C=C[C@H]3C4)[C@@]1(Cl)C2(Cl)Cl
inactive: [1] | [2] | [4]
active: [3] 20 µM | [5] 20 µM | [6] 5.42 µM

CC(C)c1ccc(CO)cc1
inactive: CD69, CD69 (gene 969) | [1] | [2] | [3] | [4] | [5] | [6]

ClC1(Cl)C2(Cl)C3(Cl)C4(Cl)C(Cl)(Cl)C5(Cl)C3(Cl)C1(Cl)C5(Cl)C24Cl (stereo not drawn)
inactive: CD69, CD69 (gene 969) | [1] | [2] | [3] | [4] | [5] | [6] | [11]

Nc1ccc(-c2ccc(N)c(Cl)c2)cc1Cl
inactive: CD69, CD69 (gene 969) | [1] | [2] | [3] | [4] | [5]
active: [6] 8.93 µM | [8] 1.24 µM | [9] 2.34 µM

CCN1CCC2(CC1)COc1cc3c(cc12)N(C(=O)c1ccc(-c2ccc(-c4nnc(C)o4)cc2C)cc1)CC3
active: CD69, CD69 (gene 969) 12 µM | [1] 12.6 µM | [2] 30.8 µM | [3] 12.6 µM | [4] 12.3 µM | [5] 6.95 µM | [6] 12.7 µM | [9] 2.84 µM

Oc1c(I)cc(I)cc1I
active: CD69, CD69 (gene 969) 29.4 µM | [1] 32.3 µM | [2] 34.2 µM | [4] 34.3 µM | [5] 31.9 µM | [6] 20 µM
inactive: [3]

O=C(OC1CCCCC1)c1ccccc1C(=O)OC1CCCCC1
active: CD69, CD69 (gene 969) 26.2 µM | [1] 27.8 µM | [2] 29.8 µM | [3] 20.9 µM | [4] 20.9 µM | [5] 17.3 µM | [6] 20.9 µM

COC(=O)c1sccc1S(=O)(=O)NC(=O)Nc1nc(C)nc(OC)n1
inactive: CD69, CD69 (gene 969) | [1] | [2] | [3] | [4] | [5] | [6]

CCC(C)(C)c1ccc(O)c(C(C)(C)CC)c1
active: CD69, CD69 (gene 969) 13.7 µM | [2] 20.8 µM | [3] 9.42 µM | [4] 9.58 µM | [5] 7.43 µM | [6] 14.6 µM

CCOC(=O)Nc1cccc(OC(=O)Nc2ccccc2)c1
active: [12] 11.4 µM

O=C1C2(Cl)C3(Cl)C4(Cl)C(Cl)(Cl)C5(Cl)C3(Cl)C1(Cl)C5(Cl)C24Cl (stereo not drawn)
active: CD69, CD69 (gene 969) 8.18 µM | [1] 11.2 µM | [2] 10.6 µM | [3] 5.7 µM | [4] 26.2 µM | [5] 4.64 µM | [6] 6.17 µM | [13] 2.02 µM and 4.09 µM and 1.02 µM | [14] 0.519 µM | [8] 82.1 nM and 2.8 µM and 487 nM | [9] 458 nM and 1.44 µM and 374 nM
inactive: [15]

COc1cc2c(cc1OC)[C@@]13CCN4CC5=CCO[C@H]6CC(=O)N2[C@H]1[C@H]6[C@H]5C[C@H]43
active: [7] 5 µM

CC1(C)CCC(Cc2ccc(Cl)cc2)C1(O)Cn1cncn1 (stereo not drawn)
inactive: [11]
active: [8] 0.419 µM | [15] 2.75 µM | [9] 0.304 µM

O=c1[nH]c(=O)[nH]c(=O)[nH]1
active: [4] 32.6 µM
inactive: CD69, CD69 (gene 969) | [1] | [2] | [3] | [5] | [6]

O=S(=O)(c1ccc(Cl)cc1)c1ccc(Cl)cc1
inactive: CD69, CD69 (gene 969) | [1] | [2] | [3] | [4] | [5] | [6]
active: [13] 2.89 µM | [9] 1.39 µM and 821 nM

[O-][Cl+2]([O-])O
active: [10] 5.58 µM

CCC[CH2][Sn]([Cl])([Cl])[Cl]
inactive: [10]

CCOP(=S)(OCC)SCSP(=S)(OCC)OCC
active: [5] 20 µM | [9] 4.36 µM
inactive: CD69, CD69 (gene 969) | [1] | [2] | [3] | [4] | [6] | [13] | [12]

CC(C)(C)c1cc(O)ccc1O
active: CD69, CD69 (gene 969) 5.54 µM | [1] 8.93 µM | [2] 11.4 µM | [3] 3.17 µM | [4] 7.38 µM | [5] 1.94 µM | [6] 15.3 µM | [7] 7.54 µM | [8] 5.93 µM | [9] 5.9 µM
inactive: [16] | [15]

Nc1ncc([N+](=O)[O-])s1
inactive: CD69, CD69 (gene 969) | [1] | [2] | [3] | [4] | [5] | [6]
